Compounds with a hit are over-represented: about 2.8% of the library has one in this group of screens.
CF NFkB block: inhibitors of PAF-induced NF-kB signaling, primary screen, cell-based, GFP fluorescence, uHTS; KKLEB NF-kB-GFP reporter, GFP fluorescence overnight; inhibition, % at 5 µM; hit rate 0.86% among 360,000; AID 588850, 2011;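 active = at least 50% inhibition at 5 µM, scaled per plate between neutral and stimulator controls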;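 also: PAF is a Pseudomonas aeruginosa culture filtrate used as stimulus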
Shn3 3UTR inh: reduction of Shn3 3'UTR firefly luciferase signal, primary screen, Schnurri-3 inhibitor project, cell-based, Clone20 osteoblasts, set 2. Clone20 osteoblast Shn3 3'UTR firefly luciferase, 24 h. inhibition, % at 12.5 µM. hit rate 0.52% among 360,000. AID 588674, 2011;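 active = mean inhibition of at least 75% with every replicate also reaching 75%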
Peg3 promoter: Peg3 promoter-driven luciferase inhibitors, primary screen, cell-based, HeLa, luciferase luminescence | hit rate 1.7% among 360,000 | inhibition, % at 20 µM | HeLa PEG-Prom luciferase reporter, overnight | AID 588405, 2011;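 active = inhibition of at least 50% at 20 µM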
HIF-2a block: HIF-2a reporter inhibitors, primary screen, luminescence, 786-0 RCC cells; 786-0 RCC cells HIF-2a reporter, luciferase luminescence, overnight; inhibition, % at 18.8 µM; hit rate 0.72% among 360,000;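 active = inhibition of the luminescence signal of 40% or more relative to plate controls, in a single-dose primary screen at 18.75 µM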
KKLEB tox: cytotoxicity in KKLEB CF airway cells, primary screen, cytotoxicity control for CF NF-kB inhibitor project, cell-based, uHTS, fluorescence assay plates; KKLEB CF airway cells viability, ATPlite luminescence, overnight; active compounds read low; cells stimulated with P. aeruginosa culture filtrate; activity change (cytotoxicity), % at 5 µM; hit rate 0.36% among 360,000; AID 602141, 2011;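 active = corrected activity change at or below -50% at 5 µM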
MITF TRPM1 inh: inhibitors of MITF-dependent TRPM1 promoter reporter, primary screen, cell-based, SK-MEL-5, single point, luciferase; SK-MEL-5 TRPM1 promoter luciferase, 24 h; hit rate 0.83% among 330,000; inhibition, % at 12.5 µM; AID 488899, 2010;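 active = mean inhibition across replicates of 60% or more, whatever share of single replicates reaches that level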
Hits are given with their value; - = inactive; ? = inconclusive; . = no result shown; ! = a repeat was not active.

SMILES	CF NFkB block	Shn3 3UTR inh	Peg3 promoter	HIF-2a block	KKLEB tox	MITF TRPM1 inh
O=C(Nc1ccc2nc(N3CCOCC3)sc2c1)c1ccccc1	-	-	-	-	-	-
COC[C@@H]1CCCN1c1ccc2c(c1)O[C@@H](COCc1ccccc1)CN([C@H](C)c1ccccc1)S2(=O)=O	.	.	.	-	.	.
O=C(NC(c1ccccc1)c1ccc2ccccc2n1)C1CCN(CCOc2ccc(Cl)cc2Cl)CC1 (configuration not stated)	-	-	102	-	-	.
COc1cc(/C=C/CN2CCC(C(=O)NC(c3ccc(F)cc3)c3ccc4ccccc4n3)CC2)ccc1OC(C)=O (configuration not stated)	-	-	91	-	-	.
CCn1cc(CN(C)S(=O)(=O)c2cccc([N+](=O)[O-])c2)cn1	-	-	-	-	-	-
Cc1cccc(CN2CCN(C3CN(Cc4cn(Cc5ccc(Cl)cc5)nn4)S(=O)(=O)C3)CC2)c1 (configuration not stated)	.	.	.	-	.	.
O=C(O)CCNc1ccc(NCCC(=O)O)c2c1C(=O)c1ccccc1C2=O	-	-	-	-	-	-
Cc1ccc(F)c(S(=O)(=O)NC(=O)C2(C)CCN2C(=O)c2ccccc2)c1 (configuration not stated)	-	-	-	-	-	.
O=C(CCC(=O)OCC(F)(F)C(F)F)Nc1ccc(F)cc1F	-	-	-	-	-	-
O=C(CCC(=O)OCC(F)(F)C(F)F)Nc1ccc(Cl)cc1	-	-	63	-	-	-
O=C1CCN(Cc2ccccc2)N1	-	-	-	-	-	-
CC(NCC(O)COCCC12CC3CC(CC(C3)C1)C2)c1ccccc1 (configuration not stated)	-	-	104	-	-	-
O=C(c1ccccc1)c1sc(Nc2ccc3c(c2)OCO3)nc1-c1ccccc1	-	-	-	-	-	.
O=c1[nH]c(=O)n(Cc2ccco2)c2c1C(C(F)(F)F)(C(F)(F)F)N=C(CCc1ccccc1)N2	-	-	55	-	-	-
O=C1/C(=C\c2ccc(-c3ccccc3[N+](=O)[O-])o2)C(c2ccccc2)=NN1c1ccccc1	-	-	-	-	-	-
OC(CNCCc1ccc(Cl)cc1)COc1ccc2ccccc2c1 (configuration not stated)	-	-	67	-	-	-
COc1ccccc1NCc1nnc(-c2ccccc2)o1	-	-	-	-	-	-
C=CCn1c(=N)n(CC(O)COc2ccccc2OC)c2ccccc21 (configuration not stated)	-	-	-	-	-	.
O=C(COc1coc(CN2CCc3ccccc32)cc1=O)Nc1cccc(F)c1	64	-	-	-	-56	-
Cc1cccc(C(C)C)c1NC(=O)COC(=O)CNS(=O)(=O)c1ccccc1	-	-	-	-	-	-
CCc1nn(CC(=O)NCCN2CCOCC2)c(=O)c2cc3c(OC)cccc3n12	-	-	-	-	-	-
Cc1cc(NC(=O)COC(=O)C2COc3ccccc3O2)no1 (configuration not stated)	-	-	64.0	-	-	-
CCCCCOc1ccc(Br)cc1/C(C)=N/NC1=NCCN1	51.8	?	80.6	-	-	70.0
COc1ccc(CCNC(=O)CCNC(=O)N2CC(=O)Nc3ccccc32)cc1	-	-	-	-	-	-
O=C(NCCCN1CCOCC1)c1cc(-c2ccc(Cl)s2)nc2ccccc12	-	-	-	-	-	-
SMILES	CF NFkB block	Shn3 3UTR inh	Peg3 promoter	HIF-2a block	KKLEB tox	MITF TRPM1 inh
O=C(CCN1C(=O)/C(=C/c2ccccc2)SC1=S)NNC(=O)c1ccncc1	-	-	-	-	-	-
COc1ccc(NC(=O)CCC(=O)N/N=C/c2ccc([N+](=O)[O-])s2)cc1	-	-	-	-	-	72.2
O=C(/C=C/NNC(=O)c1ccccc1)c1ccc([N+](=O)[O-])cc1	-	-	-	-	-	64.0
COc1ccc(OC)c2sc(N(CCN(C)C)C(=O)c3ccc4ccccc4c3)nc12	-	-	-	-	-	-
OC(CNCCc1ccc(Cl)cc1)COc1cc(Cl)ccc1Cl (configuration not stated)	-	-	104	-	-	-
CCCS(=O)(=O)NC(=O)C1(C)CCCN(C(=O)c2c(C)noc2C)C1 (configuration not stated)	-	-	-	-	-	.
Nc1nonc1C(=O)NCCNCc1cc(Br)ccc1OCc1ccc(F)cc1	-	90	-	-	-	-
CCOc1ccc(N(CC(=O)Nc2ccc(C)c(Cl)c2)S(C)(=O)=O)cc1	-	-	-	-	-	-
CC(NC(=O)C1CCN(CCOc2ccc(Cl)cc2)CC1)c1cccc2ccccc12 (configuration not stated)	-	-	69	-	-	.
CCC(C)(C)c1ccc(OCCCC[n+]2cccc(C)c2)c(C(C)(C)CC)c1	60.1	88.2	100.8	-	-	98.0
O=C(c1ccc2c(c1)CCC2)N1CCN(Cc2c(F)cccc2Cl)CC1	-	-	-	-	-	.
O=C1C(=Cc2ccc(Cl)cc2)CCc2ccccc21	-	-	-	-	-	.
CCOc1ccc(/C=C/C(O)=C2/C(=O)N(C)C3(C)CC2c2ccccc2O3)cc1OC (configuration not stated)	-	-	-	62	-	-
CC(C)CN(C(=O)COC(=O)c1ccc(Br)cc1)c1c(N)n(Cc2ccccc2)c(=O)[nH]c1=O	-	-	63.4	-	-	-
COc1cccc(-c2cnc3c(NC=O)cc(-c4ccc(O)c(OC)c4)cn23)c1	-	-	69	-	-	.
Cc1ccccc1-n1nnnc1SCC(N)=O	-	-	-	-	-	-
Cc1ccc(-c2nc3cccnc3o2)cc1NC(=O)COc1ccc(Cl)cc1C	60	-	-	-	-	-
O=C(CCl)N1CCCC1c1ccc2c(c1)OCCO2 (configuration not stated)	-	-	-	-	-	90
COc1ccccc1NS(=O)(=O)c1cccc(C(=O)NC2CCN(Cc3ccccc3)CC2)c1	-	86.7	-	-	-	-
CCCc1cc(=O)oc2cc(OCC(=O)NCCc3c[nH]c4ccccc34)ccc12	-	-	57	-	-	-
OC(CNCCc1ccccc1)COc1ccc(OCC(O)CNCCc2ccccc2)cc1 (configuration not stated)	-	.	102	-	-	84
O=C(NNC(=O)c1cc(Cl)ccc1O)c1cccc(S(=O)(=O)N2CCOCC2)c1	-	-	-	-	-	-
COc1ccc(CN2CCC(N(CCc3ccccc3)Cc3ccccc3)CC2)c(OC)c1	-	89	63	-	-	-
Cc1cc(C)c(CN2CCC(N3CCC(C(=O)NCC4CCCO4)CC3)CC2)cc1C (configuration not stated)	-	-	-	-	-	-

Bioassay records (PubChem)
